# In PubChem BioAssay AID504834 (National Center for Advancing Translational Sciences (NCATS), 2011):
# In all, about 320,000 compounds went through this assay and about 22,000 (6.9%) were called active. Entries that show only a call come without a potency. Inconclusive results (about 27%) are left out. Calls follow the shape of the dose curve; as a rule, active = well fitted inhibition curve with a large enough effect; inconclusive = small, poorly fitted or top-dose-only effect, or another doubt; inactive = no such curve, though single readings can be large or run the other way. For the sample, actives were picked, then their nearest neighbours and some compounds at random.
# Experiment: Primary qHTS for delayed death inhibitors of the malarial parasite plastid, 96 hour incubation
# Conditions: P. falciparum luciferase reporter growth; series mostly up to 28.7 µM
# In short: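 Infected RBCs, 2% Hct / 0.05% parasitemia final; luciferase-reporter P. falciparum; cpd 96 h, 37 C, 5% CO2; luciferase detection reagent; luminescence.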
# Potency is read from the fitted curve at half-maximal effect.
row,Structure (SMILES),Potency
1,Nc1c(C(=O)OCC(=O)Nc2ccc(OC(F)F)cc2)[nH]c(=O)[nH]c1=O,inactive
2,COc1cc([C@H](Cc2ccccc2)NC(C)=O)oc(=O)c1,2.94 µM (active)
3,COc1ccc(NC(=O)C(C)N2c3cccc4cccc(c34)S2(=O)=O)c(OC)c1 (stereo unspecified),2.94 µM (active)
4,CC(=O)[C@@]12O[C@@H]1C[C@H]1[C@@H]3CC[C@H]4C[C@@H](O)CC[C@]4(C)[C@H]3CC[C@@]12C,inactive
5,CCOC(=O)c1c(NC(=O)c2ccc(N3CCOCC3)c([N+](=O)[O-])c2)sc(C)c1C,inactive
6,C#CCOCCOCCOCCNc1nc(N2CCN(C(=O)[C@H](CCC(=O)O)n3cc(C(N)CO)nn3)CC2)nc(N2CCN(C(=O)[C@H](CCCCN)n3cc(C(N)[C@H](C)CC)nn3)CC2)n1 (stereo partly specified),inactive
7,O=S(=O)(c1ccc(-c2ccno2)s1)N1CCCCC1,inactive
8,Cc1ccc(NC(=S)NC2CCCC2)cc1,inactive
9,Brc1ccc(OCCn2ccnc2)cc1,inactive
10,COC(=O)C1CCN(C(=O)NC2CC(=O)N(c3ccc4c(c3)OCCO4)C2)CC1 (stereo unspecified),inactive
11,COc1ccc(C2SCCN2S(=O)(=O)c2ccccc2)cc1OC (stereo unspecified),inactive
12,CCOC(=O)N1CCN(Cc2nc3ccc([N+](=O)[O-])cc3c(=O)n2-c2cccc(OC)c2)CC1,2.33 µM (active)
13,S=C(NCc1ccco1)Nc1ccc2c(c1)OCCO2,inactive
14,Cc1cccc(-c2nc(Nc3ccc(O)cc3)c3ccccc3n2)c1,inactive
15,Cc1c(C(N)=O)sc2ncn(CCOc3ccccc3)c(=O)c12,inactive
16,CS(=O)(=O)N1CCN(CC(=O)NC2CCCC2)CC1,inactive
17,O=C1C=C(c2cccc(Cl)c2O)C[C@@H](c2ccc(F)cc2)C1,4.65 µM (active)
18,CCc1cc(=O)oc2c(C)c(OCC(=O)N3CC[C@@]4(O)CCCC[C@H]4C3)ccc12,inactive
19,CCOC(=O)c1c(NC(=S)Nc2ccccc2)sc2c1CCN(C)C2,inactive
20,CCC(C)C(N=C1NS(=O)(=O)c2ccccc21)C(=O)N1CCC(C)CC1 (stereo unspecified),inactive
21,COc1ccc(CCNC(=O)CCc2ccccc2O)cc1OC,inactive
22,CN(NC(=O)c1ccccc1)c1nc2ccccc2nc1C(F)(F)F,inactive
23,CCOC(=O)CSc1nc2c(c(=O)n(Cc3ccccc3Cl)c(=O)n2C)n1C,inactive
24,Cc1oc(-c2ccccc2Cl)[n+]([O-])c1C,inactive

row,Structure (SMILES),Potency
1,Cc1ccc2nc(-c3cccc(Br)c3)cc(C(=O)Nn3cnnc3)c2c1,inactive
2,Cc1ccc(C(=O)N/C(=C\c2cn(S(=O)(=O)N(C)C)c3ccccc23)C(=O)N2CCCC2)cc1,inactive
3,COc1ccc(CC(NC(C)=O)C(=O)NC2CCN(C(=O)c3ccc(Cl)cc3)CC2)cc1 (stereo unspecified),inactive
4,COc1cccc(NC(=O)N2C3CCCC2CC(NC(C)=O)C3)c1 (stereo unspecified),inactive
5,O=C(CC(c1ccccc1)c1ccccc1)NCC(O)c1ccc([N+](=O)[O-])cc1 (stereo unspecified),inactive
6,CC(=O)Nc1ccc(Nc2nc3c(S(=O)(=O)c4ccc(C)c(C)c4)nnn3c3ccccc23)cc1,inactive
7,O=C(COc1cccc(Cl)c1)NCc1ccccc1,inactive
8,Nc1c(N(Cc2ccco2)C(=O)c2cccc(F)c2)c(=O)[nH]c(=O)n1Cc1ccccc1,inactive
9,COc1cc2nc(Cl)nc(NCCO)c2cc1OC,inactive
10,COC(=O)c1ccc(C)c(NC(=O)C2CC(=O)N(C3CCCC(C)C3C)C2)c1 (stereo unspecified),inactive
11,CCCc1cc(C(=O)Nc2ccc(Cl)cn2)cs1,inactive
12,CCOC(=O)c1cc(NC(=O)c2ccc(Cl)cc2)c(=O)oc1-c1ccccc1,inactive
13,COc1cccc(CC(=O)Nc2nc(-c3ccc(OC)c(OC)c3)cs2)c1,inactive
14,NS(=O)(=O)c1ccccc1NC(=O)c1c(O)c2ccccc2[nH]c1=O,inactive
15,CN(CC(=O)NCCc1ccc(F)cc1)CC(=O)Nc1ccc(F)c(F)c1F,inactive
16,O=C(Nc1ccc(N2CCN(C(=O)C3CC3)CC2)cc1)c1cccs1,inactive
17,O=C(O)c1cccc2c1C(=O)N(C1CCCC1)C2,inactive
18,CCC1CCCCN1C(=O)CSc1nc2c(c(=O)n1C)SC(C)C2 (stereo unspecified),1.47 µM (active)
19,C=C(C)Cn1c(N2CCN(CC)CC2)nc2c1c(=O)[nH]c(=O)n2C,2.33 µM (active)
20,O=C(NCCCN1CCOCC1)c1cnn2c(-c3ccccc3)cc(-c3ccccc3)nc12,9.28 µM (active)
21,CCCCn1c(N)c(N(CCOC)C(=O)c2cccc(S(=O)(=O)N(C)c3ccccc3)c2)c(=O)[nH]c1=O,inactive
22,Nc1ccn(CC(=O)N2CCN(c3ccccn3)CC2)c(=O)n1,inactive
23,O=C(/C=C/c1ccccc1[N+](=O)[O-])NCC1CCCO1 (stereo unspecified),inactive
24,CNc1nc(-c2ccccc2)cc(-c2ccccc2)n1,inactive

row,Structure (SMILES),Potency
1,CCNC(=O)N1CCCC(C(=O)c2ccc(-c3ccccc3)cc2)C1 (stereo unspecified),10.4 µM (active)
2,Cc1cccc(NC(=O)c2sc3nc4c(c(-c5ccco5)c3c2N)CCC4)c1,1.85 µM (active)
3,O=C(Nc1ccccc1C(=O)O)c1ccc(N2C(=O)C3CC=CCC3C2=O)cc1 (stereo unspecified),inactive
4,Cc1cc(C(F)(F)F)nn1CC(=O)N1CCCC1,inactive
5,CCOC(=O)CSc1nnc(NC(=O)C2CC(=O)N(c3ccc(F)cc3)C2)s1 (stereo unspecified),14.7 µM (active)
6,CCCCCN(C(=O)CCC(=O)OCC(=O)NC1CCC(C)CC1)c1c(N)n(CCCC)c(=O)[nH]c1=O (stereo unspecified),14.7 µM (active)
7,S=C(NNC(=S)NC1CC2C=CC1C2)NC1CC2C=CC1C2 (stereo unspecified),9.28 µM (active)
8,Cn1c(-c2ccc(C(F)(F)F)cc2)cc2onc(-c3ccccc3)c2c1=O,inactive
9,Cc1sc2nc(CSCC(=O)NC3CCCCC3)[nH]c(=O)c2c1C,inactive
10,NS(=O)(=O)c1ccc(CCNC(=O)NC2CCCCC2)cc1,inactive
11,Cc1ccc(C(=O)NC(=S)NCCN2CCOCC2)cc1,inactive
12,COc1ccccc1N1CCN(CC(=O)Nc2ccnn2C2CCCC2)CC1,inactive
13,O=C1c2cccc3cccc(c23)C(=O)N1CCCCCc1n[nH]c(=S)o1,inactive
14,CCOC(=O)N1CCN(C(=O)c2ccc3c(=O)n(CCc4ccc(OC)c(OC)c4)c(=O)[nH]c3c2)CC1,2.62 µM (active)
15,Cc1nc(N)sc1N=Nc1c(C)n(C)n(-c2ccccc2)c1=O,inactive
16,Cc1ccc(/C=N/NC(=O)CN2CCN(Cc3ccccc3)CC2)s1,inactive
17,CN1CCN(c2ccc(CNS(=O)(=O)c3cccc(F)c3)cc2)CC1,inactive
18,Cc1noc(C)c1S(=O)(=O)N(CC(=O)NCc1ccc(Cl)cc1)c1ccc2c(c1)OCO2,inactive
19,CN1CCN(S(=O)(=O)c2ccc(Nc3ccc(F)cc3)nc2)CC1,inactive
20,COc1ccc(C)cc1NC(=O)C(OC(=O)c1cccc(S(=O)(=O)N(C)c2ccccc2)c1)c1ccccc1 (stereo unspecified),inactive
21,COc1ccc(-c2nc(CS(=O)CC(=O)NCc3ccccn3)c(C)o2)cc1 (stereo unspecified),11.7 µM (active)
22,O=S(=O)(c1cc(Cl)ccc1Cl)N1CCN(Cc2ccco2)CC1,inactive
23,O=C(CSc1n[nH]c(-c2cccs2)n1)N1CCCCC1,inactive
